Bioassay records: PubChem BioAssay, several laboratories
AHR activator: human AHR activation; P35869; AHR-responsive luciferase reporter cells, luminescence; activation, % at 5 µM; hit rate 2.5% among 320,000; AID 2796; in the data active = activation above about 47%;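 note: 0% = vehicle wells and 100% = reference agonist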
HSF1 inhib: HSF1 inhibition. NIH3T3-HGL HSE-luciferase, MG132-induced, luminescence 8 h; hits give low values. activity change, negative = inhibition, % at 7.5 µM (by protocol). hit rate 0.77% among 300,000. AID 2098;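 active = more than half of replicate wells show activity change below -50%, luminescence cut by over half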;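 note: luciferase reports HSF-1 transcriptional activity via heat shock element; 0% = median of DMSO wells and -100% = zero luminescence signal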
HSF1 activator: increases HSF-1 driven luciferase reporter signal. hit rate 1.7% among 300,000. activation, % at 9 µM. NIH3T3-HGL HSF-1 luciferase reporter, MG132, 8 h; 100% = twice DMSO control signal;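 active = mean replicate activation of at least 50% with a set share of replicates each reaching 50%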;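 note: 0% = median of the neutral control wells and 100% = twice that signal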
GAA850 FXN act: increases GAA850 frataxin promoter reporter activity | HEK293 lucGAA850 FXN promoter luciferase reporter, 24 h; percent of 10 µM SAHA response | activation, % at 6 µM | hit rate 0.56% among 360,000;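 active = activation above the average of all compounds screened plus 3 SD, cutoff fixed separately per campaign, cut at about 7.5% in these data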;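 note: 0% = DMSO wells and 100% = 10 µM SAHA wells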
AHR act cf: confirmation of human aryl hydrocarbon receptor activators. human cells, AHR-responsive luciferase reporter, luminescence. activation, % at 9 µM. hit rate 87% among 2,300. shares compounds with AHR activator; in the data active = activation above about 49%;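 note: HepG2 hepatoma cells carrying a DRE-driven firefly luciferase reporter; 0% = vehicle wells and 100% = reference agonist wells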
PXR counter: counter-screen for AHR activators: human PXR activators. shares compounds with AHR activator. cell-based PXR reporter, luciferase luminescence. activation, % at 11.6 µM. hit rate 88% among 2,300. AID 434939; in the data active = activation above about 11%;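 note: human hepatoma DPX-2 cells expressing full-length human PXR; 0% = DMSO and 100% = reference agonist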
Target sequence (O75469 whole entry, looked up): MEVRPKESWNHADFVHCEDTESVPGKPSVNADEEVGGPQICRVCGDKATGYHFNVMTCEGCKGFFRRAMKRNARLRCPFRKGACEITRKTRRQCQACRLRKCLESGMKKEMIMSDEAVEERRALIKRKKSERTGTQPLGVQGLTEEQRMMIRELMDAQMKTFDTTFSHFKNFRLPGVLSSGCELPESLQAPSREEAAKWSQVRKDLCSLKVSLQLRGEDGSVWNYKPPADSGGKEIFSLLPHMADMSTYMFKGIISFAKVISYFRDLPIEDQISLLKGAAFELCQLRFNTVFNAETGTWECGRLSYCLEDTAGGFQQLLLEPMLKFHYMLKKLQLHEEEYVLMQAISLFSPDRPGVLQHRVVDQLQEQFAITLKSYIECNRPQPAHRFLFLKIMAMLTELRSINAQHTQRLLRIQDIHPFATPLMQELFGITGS
The depositor's hits bear a star; ? = inconclusive; · = not tested or not shown. Only some compounds are listed: those with a hit (about 4.6% of all), similar ones and a draw of the others.

SMILES	AHR activator	HSF1 inhib	HSF1 activator	GAA850 FXN act	AHR act cf	PXR counter
CCC(C)(C)n1nnnc1CN(Cc1ccco1)Cc1cc2cc3c(cc2[nH]c1=O)OCO3	107*	-7	-2	0	86*	147*
O=c1c2ccccc2nc2n1CCc1c-2[nH]c2ccccc12	99*	·	·	6	223*	20*
C/C(=N/NC(=O)Nc1ccccc1)c1ccc(C)cc1	105*	3	-2	1	76*	20*
CCN1CCN(c2ncnc3sc(C(=O)Nc4ccccc4F)c(C)c23)CC1	128*	7	-4	0	75*	23*
CC1(C)C2CCC1(C)C(NC(=O)CCN1CCCCC1)C2 (stereo unspecified)	-2	-5	2	4	·	·
Cc1[nH]c2ccccc2c1/C=N/NC(=O)Cc1cccs1	100*	1	-4	0	72*	38*
CC(=O)Nc1ccc2nc(NC(=O)c3ccco3)sc2c1	119*	43	?	4	66*	18*
O=C(N/N=C/c1cn(Cc2ccccc2)c2ccccc12)c1cc(O)cc(O)c1	·	3	8	2	·	·
COc1ccccc1Nc1nc(NCCO)nc(N)c1[N+](=O)[O-]	97*	-7	16	-1	128*	·
Cc1cc2cc(C)c(NCCNC(=O)c3cccs3)nc2cc1C	97*	-4	-7	-1	64*	22*
Cc1cc(C)c(C)c(OCCn2ccnc2)c1	90*	-6	-10	-1	54*	14*
CSc1cccc(CNC(=O)CC2C(=O)NCCN2CC(C)(C)C)c1 (stereo unspecified)	-1	-2	-12	0	·	·
O=C(CN1c2ccccc2Sc2ccccc21)N/N=C/c1ccc(Cl)cc1Cl	1	-1	10	1	·	·
O=c1[nH]c(Sc2ccc([N+](=O)[O-])cc2[N+](=O)[O-])nc2ccccc12	88*	22	35	4	41	26*
O=C(N/N=C/c1cccc2ccccc12)c1ccccc1Cl	·	10	23	3	·	·
COc1ccc(CNC(=O)CCCCCNc2nc(=S)[nH]c3ccccc23)cc1	2	-9	12	1	·	·
CSCCC(NC(N)=O)C(=O)Nc1ccc2ccccc2c1 (stereo unspecified)	1	·	·	2	·	·
COc1ccc2cc(C(N)=O)/c(=N/NC(=O)c3ccco3)oc2c1	22	1	8	0	·	·
c1ccc(CCCc2nc(-c3cccnc3)no2)cc1	-4	1	-10	1	·	·
O=C(NCc1ccncc1)Nc1cc(Cl)ccc1Cl	97*	-10	10	0	63*	26*
O=C(Cc1ccccc1F)NC1CCCc2ccccc21 (stereo unspecified)	14	3	15	-1	·	·
CC(C)(C=O)C1=CC(=O)c2ccccc2C1=O	83*	·	·	0	112*	26*
COc1ccccc1NC(=O)C1CCCN(c2cnccn2)C1 (stereo unspecified)	96*	5	-10	0	80*	24*
c1ccc(-c2nnc3n2CCCC3)cc1	1	2	-1	-1	·	·
CCN(C(=O)CSc1nc2cc(C(F)(F)F)ccc2n1Cc1ccccc1)C1CCS(=O)(=O)C1 (stereo unspecified)	2	0	0	1	·	·
SMILES	AHR activator	HSF1 inhib	HSF1 activator	GAA850 FXN act	AHR act cf	PXR counter
CCSc1ccccc1C(=O)n1nnc2ccccc21	3	·	·	-7	·	·
COc1ccc2nc(-c3ccccc3)[nH]c2c1	15	4	19	5	·	·
CC(=O)NCCNc1nc2c(-c3ccccc3)nnn2c2ccccc12	88*	-1	-5	5	113*	19*
CCC(c1nnc(SCC(=O)N2CCOCC2)n1C1CCCCC1)N(C)C (stereo unspecified)	-1	-5	13	0	·	·
CC(C)c1ccc2nc(NC(=O)C3CC3)sc2c1	89*	4	-12	7	79*	39*
Cc1ccc(C(=O)Nc2cccnc2)cc1S(=O)(=O)N1CCOCC1	37	-4	3	0	·	·
Nc1cc(-c2ccc(Br)cc2)[nH]n1	84*	-5	3	0	132*	11*
O=C1CSC(=Nc2ccccc2Cl)N1	1	-7	2	-1	·	·
C/C(=N\NC(=O)c1ccc(C(=O)N/N=C(\C)c2ccco2)o1)c1ccco1	108*	-11	7	1	18	4
C=CCn1c(=N)n(CC(=O)c2ccc(Br)cc2)c2ccccc21	86*	2	-13	1	96*	31*
